According to ChEMBL document CHEMBL1157539, “Thousands of chemical starting points for antimalarial lead identification” (Nature, 2010):

Each compound was assayed on Plasmodium falciparum (assay: GSK_TCMDC: Inhibition of Plasmodium falciparum 3D7 in whole red blood cells, using parasite LDH activity as an index of growth. Test compounds present at 2uM).
Format: functional
`O=C(O)C(F)(F)F.O=S(=O)(NCCN1CCCC1)c1cccc(-c2ccc(CNCc3ccc(F)cc3)cc2)c1` gave an Inhibition of 100%.
Work on `Cc1cc(=O)c(-c2ccc(Oc3cccc(Cl)c3)cc2)c(C)[nH]1` yielded an Inhibition of 95%.
Compound `Cc1ccc(NC(=O)c2nc(N3CCN(c4ccncc4)CC3)ccc2Cl)cc1F.O=C(O)C(F)(F)F` has an Inhibition of 100%.
`COc1ccc2c(c1)OC(C)(C)CC2=NOS(=O)(=O)c1ccc(C)cc1` gave an Inhibition of 97%.
Work on `Cc1cc(Cl)ccc1OC(C)C(=O)N1CCc2ccccc21` (stereo not drawn) yielded an Inhibition of 94%.
Compound `NC(=O)C1CCN(Cc2ccc(-c3ccc(-c4nc5cc(C(F)(F)F)ccc5[nH]4)s3)cc2)CC1.O=C(O)C(F)(F)F` has an Inhibition of 99%.

The compounds below were run on Plasmodium falciparum (assay: GSK_TCMDC: Inhibition of Plasmodium falciparum Dd2 in whole red blood cells, using parasite LDH activity as an index of growth. Test compounds present at 2uM).
Format: functional
Compound `CCCCN1CCN(Cc2cccc(NC(=O)c3ccc(Cl)c(Cl)c3)c2)CC1.O=C(O)C(F)(F)F` has an Inhibition of 24%.
In the case of `CC1CN(c2cnn(Cc3cccc(NC(=O)Nc4cccc(C(F)(F)F)c4)c3)c(=O)c2Cl)CC(C)N1.O=C(O)C(F)(F)F` (stereo not drawn), the Inhibition was 74%.
In the case of `O=C(Nc1cccc(-c2ccc(-c3nc4cc(F)ccc4[nH]3)s2)c1)c1cccnc1`, the Inhibition was 72%.
`Cc1cccc2nc(C3CCN(CC4CCN(C(=O)/C=C/c5ccc(Cl)c(Cl)c5)CC4)CC3)[nH]c12` gave an Inhibition of 79%.
With `CCN(CC)/C(=N/C(=N)Nc1ccc(C)cc1)NCCCCCCN/C(=N\C(=N)Nc1ccc(C)cc1)N(CC)CC` the Inhibition was 98%.
`CCNc1cc(C(=O)N[C@@H](Cc2ccccc2)[C@H](O)CNCc2cccc(OC)c2)c(OC)c(N2CCCCS2(=O)=O)c1` was tested, and the Inhibition was 96%.
`CCCc1ccc(S(=O)(=O)Nc2ccc3c(c2)CCC3)cc1` gave an Inhibition of 0%.
